# Laboratory results from the supplement of paper PMC6555819.
# Columns and labels:
# Test in all cases: PBM binding z-score (relative to random genomic background probes); higher = stronger binding; sequences stand for … in GC…GCGATTGACAGCGTAGAATGAAGG
# [1] = test system: FXR:RXRa (NR concentration 270 nM, RXRa partner concentration 90 nM)
# In short: (§1)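 On custom Agilent 4×180K arrays, double-stranded probes with 34-nt variable regions carried direct-repeat seeds, single-nucleotide variants, half-site ablations or random human genomic background. Ligand-free nuclear receptor dimers were applied for 1 h, and binding was read with antibodies against each partner (one per run). Binding z-scores come from regression-normalized fluorescence, with the random background probes as reference.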
# [2] = test system: LXRa:RXRa (NR concentration 270 nM, RXRa partner concentration 90 nM)
# In short: as §1
# [3] = test system: LXRa homodimer (NR concentration 270 nM)
# In short: as §1
# [4] = test system: LXRb:RXRa (NR concentration 270 nM, RXRa partner concentration 90 nM)
# In short: as §1
# [5] = test system: LXRb homodimer (NR concentration 270 nM)
# In short: as §1
# [6] = test system: PPARa:RXRa (NR concentration 270 nM, RXRa partner concentration 90 nM)
# In short: as §1
# [7] = test system: PPARg:RXRa (NR concentration 180 nM, RXRa partner concentration 90 nM)
# In short: as §1
# [8] = test system: PPARg:RXRa 270nM:90nM, anti-RXR (NR concentration 270 nM, RXRa partner concentration 90 nM)
# In short: as §1
# [9] = test system: PPARg:RXRa 30nM:10nM, anti-RXR (NR concentration 30 nM, RXRa partner concentration 10 nM)
# In short: as §1
# [10] = test system: PPARg:RXRa 90nM:30nM, anti-RXR (NR concentration 90 nM, RXRa partner concentration 30 nM)
# In short: as §1
Sequence,PBM binding z-score [1],PBM binding z-score [2],PBM binding z-score [3],PBM binding z-score [4],PBM binding z-score [5],PBM binding z-score [6],PBM binding z-score [7],PBM binding z-score [8],PBM binding z-score [9],PBM binding z-score [10]
ATCTCTAAGTAACCAAGTTCAGTGAATGCCGAAC,0.436,0.569,0.843,0.518,0.349,0.397,-0.15,0.228,0.371,0.352
ACTCCGAGGACAAAGGTCAGAGCTACGCCAGTGA,4.86,4.4,1.86,3.99,0.764,4.91,8.48,7.6,6.18,8.09
TCTCGGAGGACAAGAAAGGTCAGAGCTCGACATC,2.65,3.41,2.12,2.65,-0.275,3.37,0.803,2.26,2.52,2.37
CGTCCAAAGTCAGCAGGTCAGTGAAAGCGACGTG,0.237,0.521,0.0163,0.578,-0.765,1.24,-0.0107,0.0351,-0.634,-0.432
CGAAATAGGTCAAGGACAGTGAATCTCCGCACGC,5.6,4.09,0.715,3,0.676,5.27,7.22,6.58,4.2,6.39
CAAACTAGGTCACGAAAAGTCAAAGTCGAATGAC,4.52,5.32,0.989,3.22,0.716,5.53,9.43,7.43,5.91,7.51
GCTATTTGGTCAGTAAAAGGTCACACACCGGTCG,3.6,4.54,5.27,4.71,1.54,4.7,3.46,4.72,2.76,4.46
CTCGAAAGGTCGTGCTCTGGTGAGTATACCAAAC,4.94,3.65,0.255,3.52,0.0875,4.94,2.33,3.59,0.836,2.12
TCTGCTTGGTCAGTTGGTCAGCTAACGAGCTGCC,-0.433,-0.4,-1.02,-0.763,-0.0318,-0.161,-1.11,0.771,1.04,0.933
GAAGACAGGTGAAACGCAGGTAACTCAGGGTGGC,0.0149,0.318,-0.652,-0.0898,-0.743,1.14,0.681,0.383,-0.249,-0.0724
CCTTACGGGTCACGAGGTTATCGCACGACGAGCG,6.89,4.91,0.648,4.02,0.0453,5.78,7.31,6.79,3.29,5.64
CGTCCAAGGTCAAAGAGGTCAGTGAATGCCGAGT,7.54,6.09,4.44,5.48,1.51,5.88,5.22,5.89,2.41,4.63
TTACCAAGGTGAAGGTCGTTGACCCCTCTGTAGA,6.12,5.25,2.15,4.5,-0.739,4.34,3.79,4.59,2.37,3.77
CTACCAAGGTGAACAAGGTCATTGATTACTATTC,3.73,3.77,2.33,3.63,-0.00581,3.92,2.24,2.85,0.479,1.65
CCTTACGGGTCACTGATAGGTTATAGCATTTGGA,5.04,4.27,0.473,3.53,0.0559,5,4.57,4.4,1.47,3.36
TCGCCTAGGTCATTCAGGGGCCAGTATAGAAAGC,4.82,3.45,0.443,3.13,0.742,3.8,1.91,2.45,2.3,2.02
TCTTGTAGATCAAACAGGTTAAGAAAGCCTGAGT,0.553,0.608,0.121,0.509,-0.073,1.1,-0.134,1.44,2.65,2.3
ATATCTAGGTTATCGGGTCATTCAGTTTGCGCAT,3.27,3.47,2.2,3.33,1.83,4.98,6.91,6.17,4.2,6.24
ATACCAAGGTGATCGTGAGGTCGTCGATACTAAC,1.46,1.08,0.311,0.992,-0.191,1.75,0.672,0.691,0.0309,0.54
ACTATTAGTTGAGATGAGGGCAACCGATAGGTTG,1.23,0.291,0.338,0.212,0.0544,0.427,0.607,0.07,0.15,0.083
AGAATGAAGTTATACGTAGATCAGGGAAGAAAGT,-0.499,-0.297,-0.439,-0.59,-0.391,-0.311,0.842,-0.228,0.0525,-0.163
CCTCGGAGGAGAGAAGGTCAGAGCTGTCCGCTTT,0.811,0.874,-0.155,0.734,-0.806,1.62,-0.501,0.307,-0.994,-0.582
CCGACTGGGGCAGAGGTTACCATACTCAGTACGA,0.287,0.761,-0.0955,1.34,-1.08,3.62,8.22,7.57,6.11,7.57
ACAGACGGGTGAGTGAAGGTAACTCAGCTGGACG,0.431,-0.164,-0.31,-0.488,-0.833,0.0344,0.424,-0.249,-0.296,-0.268
